Measurements from PubChem BioAssay (NCI).
Compounds without any hit were thinned out: in the full panel of roughly 79,000, 15% have a hit. Cut-off read from the data, not from the text of the source: active = growth inhibition above about 70%; inactive = the rest.

Legend:
[1] = NCI Yeast Anticancer Drug Screen. Data for the rad50 strain (AID 155);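 note: 0% = growth of vehicle-only cultures of the same strain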; details: S. cerevisiae rad50 strain growth inhibition; at 50.0 µM; stronger effect = higher value
Outline: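 Readout: growth inhibition relative to vehicle-treated cultures. Compound exposure was carried out in a genetically defined yeast strain deficient in DNA damage repair.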

[2] = NCI Yeast Anticancer Drug Screen. Data for the mec2-1 strain (AID 157); details: S. cerevisiae mec2-1 strain, at 50.0 µM, stronger effect = higher value
Outline: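 Mutant yeast (mec2-1) grown with compound; growth inhibition relative to vehicle control reported.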

[3] = NCI Yeast Anticancer Drug Screen. Data for the sgs1 mgt1 strain (AID 161);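 note: 0% = growth of cultures given vehicle only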; details: S. cerevisiae sgs1 mgt1 strain, at 50.0 µM, stronger effect = higher value
Outline: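 Percent growth inhibition was derived by comparing compound-exposed mutant yeast with vehicle-exposed cultures. The strain carries alterations in DNA damage repair.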

[4] = NCI Yeast Anticancer Drug Screen. Data for the cln2 rad14 strain (AID 165);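 note: 0% = growth equal to vehicle treated cultures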; details: S. cerevisiae cln2 rad14 strain, at 50.0 µM, stronger effect = higher value
Outline: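 Readout is yeast growth inhibition versus vehicle-treated controls, using a strain with cln2 and rad14 alterations exposed to compound.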

[5] = NCI Yeast Anticancer Drug Screen. Data for the bub3 strain (AID 167); details: S. cerevisiae bub3 mutant strain, at 50.0 µM, stronger effect = higher value
Outline: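 Readout: yeast growth inhibition, expressed relative to vehicle-only wells. The test organism is a mutant strain from a panel with lesions in DNA repair or checkpoint genes.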

[6] = NCI Yeast Anticancer Drug Screen. Data for the mlh1 rad18 strain (AID 175); details: S. cerevisiae mlh1 rad18 strain growth inhibition; at 50.0 µM; stronger effect = higher value
Outline: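 Genetically defined yeast (DNA repair-deficient) exposed to compounds; growth inhibition determined relative to vehicle.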

Measured: growth inhibition

CC(C)(C)CC(C)(C)c1ccc(OCc2ccc(C(F)(F)F)cc2)cc1
inactive: [1] 14.2% | [2] 10.9% | [3] 5.1% | [4] 13.4% | [5] -4.8% | [6] -1.7%

C#CCN(CC#C)C(=O)C(=O)c1c[nH]c2ccc(OC)cc12
inactive: [1] 41.2% | [2] 0.9% | [3] 56.8% | [4] 44.5% | [5] 52.4% | [6] 51%

NC1CC(=O)c2sccc21 (centres undefined)
inactive: [1] 9.8% | [2] 2.15% | [3] 16.8% | [4] 9.2% | [5] 17.8% | [6] 1.25%

COc1ccc(NC(=O)NCc2cccc(Cl)c2)cc1
inactive: [1] 2.6% | [2] 35.4% | [3] 32% | [4] -8.4% | [5] -9.15% | [6] 44.1%

c1ccc2c(c1)Cc1c(Cc3csc4ccccc34)ccc3cccc-2c13
inactive: [1] -14.2% | [2] -22.4% | [3] -4.1% | [4] 13.3% | [5] -5% | [6] -15.2%

OC(COc1ccc2ccccc2c1)COc1ccc2ccccc2c1
inactive: [1] -8.55% | [2] -22.1% | [3] -7.85% | [4] -16.3% | [5] -11.6% | [6] -5.8%

O=C(OCC1OC(OC(=O)c2ccc([N+](=O)[O-])cc2)CC(OC(=O)c2ccc([N+](=O)[O-])cc2)C1OC(=O)c1ccc([N+](=O)[O-])cc1)c1ccc([N+](=O)[O-])cc1 (centres undefined)
inactive: [1] 11.2% | [2] 15.2% | [3] 4.1% | [4] -7.35% | [5] -4.15% | [6] 36.5%

CC/C(C)=N/C(=O)NN
inactive: [1] -20.1% | [2] 8.75% | [3] -16.2% | [4] 19.3% | [5] 35.5% | [6] 20.3%

O=C(O)CCSc1nc2c(=O)[nH][nH]c(=O)c2n1Cc1ccccc1
inactive: [1] 7.2% | [2] -13.2% | [3] 7.05% | [4] -53.1% | [5] -0.75% | [6] 9.7%

CC(=O)NC(CCc1ccccc1)C(=O)O (centres undefined)
inactive: [1] 16.1% | [2] 32.4% | [3] 0.9% | [4] 24.9% | [5] 40.8% | [6] 13.8%

CC(C)c1ccc2c(c1)CCC1C(C)(C)[C@@H](O)CC[C@]21C (some centres undefined)
inactive: [1] -15.3% | [2] -40.1% | [3] -23.2% | [4] 19.4% | [5] -32.6% | [6] -22.3%

Clc1ccc2ccccc2n1
inactive: [1] 15.1% | [2] -1.65% | [3] -6.4% | [4] -23.1% | [5] 9.8% | [6] -8.15%

OCCN1OCCCC1c1ccccc1 (centres undefined)
inactive: [1] -0.75% | [2] -14.3% | [3] 1.2% | [4] -28.1% | [5] -31.2% | [6] 0.1%

N#CC(C#N)c1c(F)c(F)c(C(F)(F)F)c(F)c1F
inactive: [1] 10.4% | [2] -4.6% | [3] 34.9% | [4] -8.95% | [5] -9.9% | [6] -0.65%

Cc1nc2ccccc2c(=O)n1NC(=O)c1ccccn1
inactive: [1] -6.6% | [2] -10% | [3] -11.6% | [4] -1.05% | [5] -5.55% | [6] -8.25%

CCCCCCSC#N
inactive: [1] 34.8% | [2] 13.9% | [3] -8.75% | [4] 18.1% | [5] 15.2% | [6] 7.05%

COc1ccc(/C=C/C(=O)CC(=O)/C=C/c2ccc(OC)cc2)cc1
inactive: [1] 23.1% | [2] 35% | [3] 7.65% | [4] 0.6% | [5] -2.75% | [6] 10.8%

COc1ccc(CC2COC(=O)[C@@H]2Cc2ccc(O)cc2)cc1OC (some centres undefined)
inactive: [1] -32.9% | [2] -43.5% | [3] -14.1% | [4] -2.85% | [5] 4% | [6] -7.55%

COc1ccc(/C=C(\Cl)c2ccc(OC)cc2)cc1
inactive: [1] -2.9% | [2] 3.8% | [3] -26.6% | [4] -18.1% | [5] 5.6% | [6] -26.8%

CCOc1c(N=Nc2ccccc2OC)c(-c2ccccc2)nn1C(=S)S
inactive: [1] 33.4% | [2] 42% | [3] 24.8% | [4] 5.75% | [5] 66.7% | [6] 18.9%

CCOC(=O)NCc1cccc2ccccc12
inactive: [1] 3.2% | [2] -2.7% | [3] -10.3% | [4] -89.4% | [5] 10.7% | [6] 2.5%

O=C(Nc1ccc(Cl)cc1)NS(=O)(=O)c1coc2ccccc2c1=O
inactive: [1] 9.65% | [2] 7.3% | [3] -5.75% | [4] 18.6% | [5] 11.6% | [6] 23.1%

O=P(O)(OCCOc1ccccc1)OCCOc1ccccc1
inactive: [1] 6.25% | [2] 10.5% | [3] 8.25% | [4] -24.6% | [5] -11.6% | [6] -12.8%

O=C1CCC2(O1)c1ccc(O)cc1Oc1cc(O)ccc12
inactive: [1] 1.05% | [2] -24.1% | [3] -17.4% | [4] -3.9% | [5] 7.6% | [6] -7.3%

Oc1cccc(CCc2ccccn2)c1
inactive: [1] -2.45% | [2] 0.85% | [3] -11.3% | [4] -24.3% | [5] -3.85% | [6] -4.05%

O=CNC1(c2ccccc2)CCCCC1
inactive: [1] 2% | [2] -37% | [3] -12.2% | [4] 16.4% | [5] 4.6% | [6] 4.85%

Cn1c(=O)c2c(ncn2CN2CCN(Cn3cnc4c3c(=O)n(C)c(=O)n4C)CC2)n(C)c1=O
inactive: [1] 2.75% | [2] 28.2% | [3] -7.45% | [4] 16.1% | [5] -63.9% | [6] -30%

CC(=O)NCCc1[nH]cnc1N=Nc1ccc(Br)cc1
inactive: [1] 0.95% | [2] 39.4% | [3] 14.7% | [4] -6.15% | [5] 52.1% | [6] 27.3%

CC(=O)Nc1nnc(S(C)(=O)=O)s1
inactive: [1] -29.6% | [2] -29% | [3] -55.6% | [4] 7.25% | [5] -36.9% | [6] -33%

CC(CN(C)C)/C(=N\Nc1ccccc1)c1ccccc1 (centres undefined)
inactive: [1] 16.5% | [2] 10% | [3] 29.2% | [4] 1.1% | [5] -7.85% | [6] 35.4%

N#Cc1cnn(-c2ccc([N+](=O)[O-])cc2)c1N
inactive: [1] 14.8% | [2] -16.6% | [3] 3.85% | [4] -26.6% | [5] 1.7% | [6] 20.5%

N#C/C(=C\n1c(=S)[nH]c2ccccc21)c1nc2ccccc2s1
inactive: [1] -2.85% | [2] -4.45% | [3] -9.15% | [4] -4.15% | [5] 4.25% | [6] 36.8%

CCCCN(CCCC)C(=O)C(O)C(=O)N(CCCC)CCCC
inactive: [1] -5.05% | [2] -13.8% | [3] -4.4% | [4] -9.6% | [5] -13.3% | [6] -3.8%

O=C(O)CC(Nc1ncccn1)C(=O)O (centres undefined)
inactive: [1] 3.05% | [2] 6% | [3] 10.7% | [4] 24.1% | [5] -6.1% | [6] 5.4%

O=C(O)CCc1nc2c(n1-c1ccccc1)C(=O)c1ccccc1C2=O
inactive: [1] 38.2% | [2] 20.5% | [3] 34.6% | [4] 34.3% | [5] 37.6% | [6] 34.2%

CC1=CC(=O)c2ccc(F)cc2C1=O
inactive: [1] -11.8% | [2] -3.85% | [3] 15% | [4] -2.9% | [5] -7.95% | [6] 13.8%

O=C(CN1CCCCC1)NC(=O)N/N=C\c1ccco1
inactive: [1] 0.1% | [2] 3% | [3] 6.1% | [4] -59% | [5] -0.15% | [6] 13.8%

CCN(CC)CCCC(C)Nc1nccc(/C=C/c2ccc(Cl)cc2)n1 (centres undefined)
inactive: [1] 9.9% | [2] 16.3% | [3] 28.9% | [4] -1.1% | [5] 14% | [6] 41.7%

Clc1cccc(NCNC2Nc3ccccc3N2)c1
inactive: [1] 39% | [2] 20% | [3] 6.6% | [4] -14.3% | [5] 18.1% | [6] 27.9%
